Data on seven compounds can be found in PubChem BioAssay (EPA / NIEHS).

Results filed as inconclusive are left out. More than one record can exist for a structure, and the calls need not agree. Active and inactive are the calls of the source. The calls were made as follows, unless noted: active = hit-call score of the fitted dose curve at least 0.9, where 1 is the maximum; inactive = score below 0.9.

Test [1] has as its target Retinoic acid receptor RXR-alpha (Homo sapiens) (UniProt P19793). As to the kind of experiment: OT_NURR1_NURR1RXRa_0480: Odyssey Thera (OT) 8-hour HEK293T Protein Complementation Assay for Nurr1/retinoid X receptor (RXR) (AID 2283385; active = hit-call score of the fitted dose curve at least 0.9, where 1 is the maximum). Put shortly: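 8 h compound exposure, HEK293T; Nurr1/RXRα fragment complementation; fluorescence intensity; positive fitting direction vs DMSO baseline.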

Test [2] shares this target. As to the kind of experiment: OT_NURR1_NURR1RXRa_1440: Odyssey Thera (OT) 24-hour HEK293T Protein Complementation Assay for Nurr1/retinoid X receptor (RXR) (AID 2283386; active = hit-call score of the fitted dose curve at least 0.9, where 1 is the maximum). Put shortly: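 Interaction of Nurr1 with RXRα brings fused reporter fragments together in human HEK293T cells, restoring a functional reporter. Fluorescence intensity is measured 24 h after chemical treatment, and values are analysed in the positive direction against DMSO.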

For test [3], the target named is Peroxisome proliferator-activated receptor gamma (Homo sapiens) (UniProt P37231). The test is described as follows: OT_PPARg_PPARgSRC1_0480: Odyssey Thera (OT) 8-hour Protein-Complementation Assay for Peroxisome Proliferator-activated Receptor Gamma / SRC-1 Co-activator (AID 2283387; active = hit-call score of the fitted dose curve at least 0.9, where 1 is the maximum;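 also: nuclear to cytoplasmic split Venus YFP fluorescence ratio reporting PPARg SRC-1 interaction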). The gist of the method:
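Read-out: 488 nm N/C fluorescence ratio from complemented Venus YFP fragments, ≥350 cells per image, gain-of-signal fitted against DMSO baseline. Fusions of PPARg/SRC-1 with IFP1/IFP2 expressed transiently in HEK293T; compounds applied 8 h.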

Test [4] has the same target. The test is described as follows: OT_PPARg_PPARgSRC1_1440: Odyssey Thera (OT) 24-hour Protein-Complementation Assay for Peroxisome Proliferator-activated Receptor Gamma/ SRC-1 Co-activator (AID 2283388; active = hit-call score of the fitted dose curve at least 0.9, where 1 is the maximum;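 also: nuclear to cytoplasmic ratio of reconstituted Venus YFP fluorescence in fixed imaged cells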). The gist of the method: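 Cells carrying the PPARg/SRC-1 fragment-complementation reporter receive compound for 24 hours, are fixed and counterstained with Draq5, then imaged. Increased nuclear relative to cytoplasmic YFP fluorescence above DMSO baseline indicates binding activity.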

Read-out in test [5]: Tumor necrosis factor receptor superfamily member 6 (Homo sapiens) (UniProt P25445)
As to the kind of experiment: LTEA_HepaRG_FAS: Life Technologies and Expression Analysis (LTEA) Assay for Fas cell surface death receptor (FAS) using HepaRG (AID 2283447). The note with it: mRNA level, 48 h; actives raise or lower the signal. The gist of the method: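 Differentiated HepaRG cells in serum-free induction medium were exposed 48 h to 8 half-log concentrations up to 100 uM in 0.5% DMSO, in duplicate. FAS mRNA was measured by qRT-PCR normalised to ACTB, GAPDH and POLR2A; bidirectional fit versus DMSO.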

Read-out in test [6]: Fatty acid synthase (Homo sapiens) (UniProt P49327)
The test is described as follows: LTEA_HepaRG_FASN: Life Technologies and Expression Analysis (LTEA) Assay for Fatty Acid Synthase (FASN) using HepaRG (AID 2283448).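 As to AC50: differentiated human HepaRG liver cells in serum-free induction medium.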 Particulars: mRNA level, 48 h; actives raise or lower the signal. The gist of the method:
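FASN expression changes, up or down relative to 0.5% DMSO, were measured by qRT-PCR in human HepaRG cells after 48 h treatment with chemicals at eight concentrations (half-log steps from 100 uM).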

Read-out in test [7]: Cyclin Dependent Kinase Inhibitor 1A (CDKN1A), CDKN1A (gene 1026)
As to the kind of experiment: LTEA_HepaRG_CDKN1A: Life Technologies and Expression Analysis (LTEA) Assay for Cyclin Dependent Kinase Inhibitor 1A (CDKN1A) using HepaRG (AID 2283450). The note with it: mRNA level, 48 h; actives raise or lower the signal. Put shortly: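 Gain or loss of CDKN1A transcript is scored by bidirectional fitting against 0.5% DMSO vehicle. Human HepaRG cultures receive chemicals for 48 h across an 8-point series peaking at 100 uM; expression comes from qRT-PCR.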

Read-out in test [8]: catalase (CAT), CAT (gene 847)
As to the kind of experiment: LTEA_HepaRG_CAT: Life Technologies and Expression Analysis (LTEA) Assay for catalase (CAT) using HepaRG (AID 2283452).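 As to AC50: TaqMan qRT-PCR signal normalized to ACTB GAPDH and POLR2A housekeeping genes.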 The note with it: mRNA level, 48 h; actives raise or lower the signal. The gist of the method:
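HepaRG cells in serum-free induction medium, 0.5% DMSO vehicle, exposed 48 h in duplicate over 8 half-log concentrations from 100 uM. CAT mRNA measured by qRT-PCR, normalized to ACTB, GAPDH, POLR2A; bidirectional fit versus DMSO.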

Read-out in test [9]: flavin-containing dimethylaniline monooxygenases 3 (FMO3), FMO3 (gene 2328)
As to the kind of experiment: LTEA_HepaRG_FMO3: Life Technologies and Expression Analysis (LTEA) Assay for flavin-containing dimethylaniline monooxygenases 3 (FMO3) using HepaRG (AID 2283453).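 As to AC50: differentiated human HepaRG liver cells in serum-free induction medium.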 Particulars: mRNA level, 48 h; actives raise or lower the signal. Put shortly:
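Differentiated HepaRG cells in serum-free induction medium, exposed 48 h in duplicate to 8 half-log concentrations up to 100 uM in 0.5% DMSO. FMO3 mRNA by qRT-PCR, normalized to ACTB, GAPDH, POLR2A; bidirectional fit vs DMSO.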

Read-out in test [10]: Cytochrome P450 (CYP1A1), CYP1A1 (gene 1543)
The test is described as follows: LTEA_HepaRG_CYP1A1: Life Technologies and Expression Analysis (LTEA) Assay for Cytochrome P450 (CYP1A1) using HepaRG (AID 2283454). The note with it: mRNA level, 48 h; actives raise or lower the signal. Put shortly:
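Using HepaRG cultures with 0.5% DMSO as vehicle, eight-concentration exposures (max 100 uM) lasted 48 h. Transcript levels were measured by TaqMan qRT-PCR and normalized to ACTB, GAPDH and POLR2A.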

Read-out in test [11]: CFLAR gene, CFLAR (gene 8837)
As to the kind of experiment: LTEA_HepaRG_CFLAR: Life Technologies and Expression Analysis (LTEA) Assay for CFLAR gene using HepaRG (AID 2283455). The note with it: mRNA level, 48 h; actives raise or lower the signal. Put shortly:
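Differentiated HepaRG cells in serum-free induction medium were exposed 48 h in duplicate to eight half-log concentrations up to 100 uM in 0.5% DMSO; mRNA measured by TaqMan qRT-PCR, normalized to ACTB, GAPDH, POLR2A; bidirectional fitting versus DMSO.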

Read-out in test [12]: Cyclin D2 (CCND2), CCND2 (gene 894)
As to the kind of experiment: LTEA_HepaRG_CCND2: Life Technologies and Expression Analysis (LTEA) Assay for Cyclin D2 (CCND2) using HepaRG (AID 2283449).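 Also: CCND2 transcript measured by TaqMan qRT-PCR and normalised to three housekeeping genes.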 The note with it: mRNA level, 48 h; actives raise or lower the signal. Put shortly:
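Chemicals in 0.5% DMSO, eight half-log concentrations from 100 uM top, were applied in duplicate for 48 h to human HepaRG cells in serum-free induction medium. CCND2 mRNA by TaqMan qRT-PCR, normalised to ACTB/GAPDH/POLR2A; bidirectional fit versus DMSO.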

Read-out in test [13]: Cyclin D1 (CCND1), CCND1 (gene 595)
The test is described as follows: LTEA_HepaRG_CCND1: Life Technologies and Expression Analysis (LTEA) Assay for Cyclin D1 (CCND1) using HepaRG (AID 2283451).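 As to AC50: differentiated human HepaRG liver cells in serum-free induction medium; TaqMan qRT-PCR transcript level normalised to ACTB GAPDH and POLR2A housekeeping genes.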 Particulars: mRNA level, 48 h; actives raise or lower the signal. Put shortly:
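Expression change is measured by qRT-PCR in HepaRG cells after 48 h treatment across eight concentrations topping at 100 uM, with duplicate wells and DMSO (0.5%) serving as baseline for bidirectional fitting.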

Test [14] is described as follows: CEETOX_H295R_11DCORT: CeeTox H295R High-throughput Steroidogenesis Assay for 11-Deoxycortisol (11DCORT) (AID 2283432).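 As to AC50: 11-deoxycortisol secreted into the medium measured by LC-MS/MS.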 The note with it: actives raise or lower the signal. The gist of the method:
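H295R cells; 10 uM forskolin prestim 48 h; compound in 0.1% DMSO 48 h; media extracted with MTBE; 11-deoxycortisol by LC-MS/MS, 7-point standard curve; gain/loss vs DMSO baseline; viability by MTT in same wells.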

Test [15] can be described thus: CEETOX_H295R_CORTIC: CeeTox H295R High-throughput Steroidogenesis Assay for Corticosterone (CORTIC) (AID 2283437).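 Also: corticosterone secreted into medium quantified by mass spectrometry.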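 As to AC50: human H295R adrenal cells prestimulated with forskolin before chemical exposure.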 The note with it: actives raise or lower the signal. The gist of the method:
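H295R adrenal cells prestimulated 48 hours with 10 uM forskolin, then exposed 48 hours to chemical in 0.1% DMSO. Corticosterone in medium measured by HPLC-MS/MS after MTBE extraction; MTT viability in the same wells; bidirectional fit versus DMSO.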

The nature of test [16]: CEETOX_H295R_CORTISOL: CeeTox H295R High-throughput Steroidogenesis Assay for Cortisol (AID 2283438).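 Also: cortisol secreted into medium quantified by LC-MS/MS.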 Particulars: actives raise or lower the signal. The gist of the method:
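Forskolin 10 uM 48 h prestim → test cmpd in DMSO (0.1% final) 48 h → medium MTBE-extracted → LC-MS/MS cortisol vs 7-pt std curve. Gain/loss of signal fitted vs DMSO. MTT viability in same wells.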

A short description of test [17]: CEETOX_H295R_DOC: CeeTox H295R High-throughput Steroidogenesis Assay for DOC (AID 2283439). The note with it: actives raise or lower the signal. The gist of the method:
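Readout: 11-deoxycorticosterone in culture medium by reverse-phase C18 HPLC with ESI+ tandem MS after MTBE extraction. Cells: H295R, forskolin-primed (10 uM, 48 h), chemical-treated 48 h; DMSO 0.1% final. Activity fitted bidirectionally versus DMSO.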

A short description of test [18]: CEETOX_H295R_PROG: CeeTox H295R High-throughput Steroidogenesis Assay for Progesterone (PROG) (AID 2283442).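 As to AC50: human H295R adrenal cells primed with 10 µM forskolin before dosing.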 Particulars: actives raise or lower the signal. Put shortly: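 Measured analyte is progesterone secreted by H295R cells at 48 h of chemical treatment, following 10 uM forskolin priming. Quantitation used HPLC-MS/MS against a 7-point standard curve; cytotoxicity was checked by MTT absorbance.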

Test [19] is described as follows: CEETOX_H295R_ANDR: CeeTox H295R High-throughput Steroidogenesis Assay for Androstenedione (ANDR) (AID 2283436). The note with it: actives raise or lower the signal. Put shortly:
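H295R cells, following OECD 456 with minor changes, exposed to chemicals for 48 h. Androstenedione in the medium was quantified by HPLC-MS/MS after MTBE extraction. Fitting was bidirectional versus DMSO; chemicals were diluted until MTT viability was ≥70%.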

Chain of Peroxisome proliferator-activated receptor gamma (Homo sapiens) (P37231 whole entry, looked up, the tested form may be a part): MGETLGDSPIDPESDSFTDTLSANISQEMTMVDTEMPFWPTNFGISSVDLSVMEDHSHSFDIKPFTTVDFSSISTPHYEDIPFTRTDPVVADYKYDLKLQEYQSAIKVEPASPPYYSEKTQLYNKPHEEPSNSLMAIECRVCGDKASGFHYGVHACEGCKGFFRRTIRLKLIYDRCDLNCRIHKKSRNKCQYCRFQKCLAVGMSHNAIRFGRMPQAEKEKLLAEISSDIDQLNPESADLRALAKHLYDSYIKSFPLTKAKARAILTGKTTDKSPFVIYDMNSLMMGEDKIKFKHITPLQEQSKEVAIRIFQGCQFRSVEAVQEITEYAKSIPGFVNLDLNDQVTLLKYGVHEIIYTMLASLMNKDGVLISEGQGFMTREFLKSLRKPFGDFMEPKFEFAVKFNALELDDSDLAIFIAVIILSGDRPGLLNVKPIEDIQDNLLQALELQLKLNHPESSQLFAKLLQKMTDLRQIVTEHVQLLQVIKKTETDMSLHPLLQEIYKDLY
Chain of Fatty acid synthase (Homo sapiens) (P49327 whole entry, looked up): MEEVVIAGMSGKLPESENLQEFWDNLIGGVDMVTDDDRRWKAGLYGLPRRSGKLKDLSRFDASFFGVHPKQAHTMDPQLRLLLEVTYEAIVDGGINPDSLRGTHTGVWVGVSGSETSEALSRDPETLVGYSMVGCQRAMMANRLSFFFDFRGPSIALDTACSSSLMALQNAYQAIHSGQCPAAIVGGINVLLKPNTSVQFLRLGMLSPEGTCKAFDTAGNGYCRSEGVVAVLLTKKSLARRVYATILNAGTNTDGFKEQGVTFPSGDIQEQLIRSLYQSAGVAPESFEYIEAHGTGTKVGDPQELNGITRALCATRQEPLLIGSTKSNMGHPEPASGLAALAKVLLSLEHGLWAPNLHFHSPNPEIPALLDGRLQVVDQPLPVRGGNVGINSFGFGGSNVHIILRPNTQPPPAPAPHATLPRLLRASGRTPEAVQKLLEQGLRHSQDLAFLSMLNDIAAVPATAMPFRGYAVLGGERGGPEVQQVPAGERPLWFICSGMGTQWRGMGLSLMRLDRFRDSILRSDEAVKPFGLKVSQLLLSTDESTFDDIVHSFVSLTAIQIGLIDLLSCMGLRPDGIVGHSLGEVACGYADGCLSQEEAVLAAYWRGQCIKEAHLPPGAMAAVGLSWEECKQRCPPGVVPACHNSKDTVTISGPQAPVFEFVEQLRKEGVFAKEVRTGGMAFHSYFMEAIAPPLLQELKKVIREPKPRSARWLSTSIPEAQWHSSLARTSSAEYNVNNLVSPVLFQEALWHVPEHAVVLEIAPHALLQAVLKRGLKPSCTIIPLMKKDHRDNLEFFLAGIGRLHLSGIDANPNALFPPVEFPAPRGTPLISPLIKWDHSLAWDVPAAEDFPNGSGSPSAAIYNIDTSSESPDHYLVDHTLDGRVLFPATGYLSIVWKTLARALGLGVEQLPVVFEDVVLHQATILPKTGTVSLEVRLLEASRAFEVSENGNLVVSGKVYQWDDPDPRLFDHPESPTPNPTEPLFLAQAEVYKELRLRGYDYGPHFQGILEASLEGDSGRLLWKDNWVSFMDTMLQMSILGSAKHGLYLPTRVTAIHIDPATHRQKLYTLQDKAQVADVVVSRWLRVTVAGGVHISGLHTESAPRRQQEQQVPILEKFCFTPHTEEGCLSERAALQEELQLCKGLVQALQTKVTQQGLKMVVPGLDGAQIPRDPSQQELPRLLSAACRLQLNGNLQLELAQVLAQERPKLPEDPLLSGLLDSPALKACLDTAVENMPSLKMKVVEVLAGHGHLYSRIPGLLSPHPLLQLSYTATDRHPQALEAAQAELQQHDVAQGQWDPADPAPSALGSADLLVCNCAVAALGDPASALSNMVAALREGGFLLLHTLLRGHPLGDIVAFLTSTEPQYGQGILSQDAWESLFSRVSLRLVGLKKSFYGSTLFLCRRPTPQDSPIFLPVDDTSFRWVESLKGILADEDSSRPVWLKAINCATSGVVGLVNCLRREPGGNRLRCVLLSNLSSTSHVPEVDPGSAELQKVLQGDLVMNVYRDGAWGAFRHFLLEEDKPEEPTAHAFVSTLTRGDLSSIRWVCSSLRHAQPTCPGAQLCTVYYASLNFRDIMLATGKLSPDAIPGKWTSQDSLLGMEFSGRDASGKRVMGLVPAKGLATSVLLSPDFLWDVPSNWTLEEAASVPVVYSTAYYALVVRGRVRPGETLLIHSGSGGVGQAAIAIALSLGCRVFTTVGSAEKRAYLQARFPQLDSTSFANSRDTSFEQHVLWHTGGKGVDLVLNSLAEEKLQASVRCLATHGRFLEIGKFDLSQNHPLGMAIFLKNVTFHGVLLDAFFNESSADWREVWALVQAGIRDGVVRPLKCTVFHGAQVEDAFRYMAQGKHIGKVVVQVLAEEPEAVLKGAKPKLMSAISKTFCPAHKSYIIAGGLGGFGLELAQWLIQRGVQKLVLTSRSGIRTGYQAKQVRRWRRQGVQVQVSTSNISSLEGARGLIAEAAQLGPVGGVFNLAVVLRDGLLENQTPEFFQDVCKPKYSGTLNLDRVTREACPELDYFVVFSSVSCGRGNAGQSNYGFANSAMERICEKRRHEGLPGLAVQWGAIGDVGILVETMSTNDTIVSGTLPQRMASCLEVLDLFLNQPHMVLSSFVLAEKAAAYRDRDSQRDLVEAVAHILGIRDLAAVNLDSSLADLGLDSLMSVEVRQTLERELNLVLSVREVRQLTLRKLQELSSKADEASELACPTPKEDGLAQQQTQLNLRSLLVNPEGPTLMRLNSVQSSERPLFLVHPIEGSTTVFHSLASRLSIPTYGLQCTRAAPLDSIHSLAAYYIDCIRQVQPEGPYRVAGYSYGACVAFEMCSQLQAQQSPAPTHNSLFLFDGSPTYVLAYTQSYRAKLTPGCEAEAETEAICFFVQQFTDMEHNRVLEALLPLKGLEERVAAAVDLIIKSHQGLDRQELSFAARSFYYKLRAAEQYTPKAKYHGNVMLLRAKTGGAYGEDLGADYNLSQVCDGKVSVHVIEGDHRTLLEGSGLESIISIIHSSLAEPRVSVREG
Chain of Retinoic acid receptor RXR-alpha (Homo sapiens) (P19793 whole entry, looked up, the tested form may be a part): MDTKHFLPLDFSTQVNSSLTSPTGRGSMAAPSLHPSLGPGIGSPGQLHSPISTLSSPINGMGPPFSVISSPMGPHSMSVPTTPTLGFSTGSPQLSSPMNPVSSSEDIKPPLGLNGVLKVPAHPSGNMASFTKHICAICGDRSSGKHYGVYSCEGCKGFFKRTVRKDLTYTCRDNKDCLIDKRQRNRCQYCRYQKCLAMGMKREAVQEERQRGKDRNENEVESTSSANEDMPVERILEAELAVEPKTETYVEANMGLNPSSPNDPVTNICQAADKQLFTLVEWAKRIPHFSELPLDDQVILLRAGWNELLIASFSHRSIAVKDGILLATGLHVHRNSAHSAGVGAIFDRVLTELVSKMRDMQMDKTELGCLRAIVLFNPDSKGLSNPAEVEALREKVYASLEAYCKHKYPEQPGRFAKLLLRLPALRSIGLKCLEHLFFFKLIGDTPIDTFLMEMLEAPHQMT

For orientation: AC50 means the concentration at which the activity in the assay is half-maximal. On to `Cc1ccc(C(C)C)cc1`, for which the compound was called inactive in test [1], in test [2], in test [3], in test [4], in test [5] and in test [6]. For the same compound, the call in [7], in [8], in [9] and in test [11] was inactive. In test [10], the AC50 is 74.9 µM (active).

For `O=c1ccc2ccccc2o1`, the outcome in test [1], in [2], in test [3], in test [4], in [5] and in test [6] was inactive. For the same compound, the compound was called inactive in [12], in [13], in test [8], in test [9], in [10] and in [11].

Consider `CN1C(=O)CC[C@H]1c1cccnc1`, for which the compound was classed as inactive in test [2], in [3], in [4], in test [5], in test [6] and in test [12]. For the same compound, the compound was called inactive in test [7], in test [8], in test [9] and in test [11]. Moreover, the AC50 in test [10] was 76.9 µM (active).

As to `CCCCCCCCCCCC[N+](C)(C)C`, the result in test [3], in test [4], in test [14], in [15], in test [16] and in test [17] was inactive. For the same compound, the result in test [18], in [12] and in test [11] was inactive. The AC50 in test [5] is 82.5 µM (active); in [6] it was 80.9 µM (active); in test [7], 82 µM (active); in test [13] it was 82.7 µM (active); in test [8], 75.4 µM (active); in [9] it was 79.3 µM (active). Moreover, in test [10], the AC50 was 67.8 µM (active).

Take `NC(=O)c1nc(-c2cccc(-c3cc(F)ccc3OCC(F)(F)C(F)(F)F)c2)n[nH]1`: the compound was called inactive in test [3], in [4], in test [14], in test [19], in test [15] and in test [16]. Further, the outcome in [17], in [18], in [5], in test [12], in test [13] and in [9] was inactive. Further, the result in test [11] was inactive. The AC50 was 79 µM (active) in test [6], 50 µM (active) in [8] and 20.1 µM (active) in test [10].

For `CC(=O)N1CCN(c2ccc(OC[C@H]3CO[C@](Cn4ccnc4)(c4ccc(Cl)cc4Cl)O3)cc2)CC1`, the result in [3], in test [4], in [18] and in test [12] was inactive. For the same compound, the AC50 in [14] is 0.783 µM (active); in test [15] it was 1.77 µM (active); in test [16], 0.895 µM (active); in test [17], 1 µM (active); in [5], 89.3 µM (active); in test [6], 26.1 µM (active). The AC50 in [7] is 12.3 µM (active); in test [8], 13.1 µM (active); in test [9] it was 11.8 µM (active); in test [10], 0.698 µM (active); in test [11] it was 74.2 µM (active).

`CCCCCCCCOC(=O)c1cc(O)c(O)c(O)c1`: the compound was called inactive in [1], in [2], in test [3], in test [4], in [14] and in test [16]. The call in test [5], in test [6], in [12], in [7], in test [13] and in test [8] was inactive. The call in test [9] and in [11] was inactive. Also, the AC50 in test [2] was 68.5 µM (active); in test [17], 5 µM (active); in test [18], 2.44 µM (active); in test [10] it was 50 µM (active).
